VLA-4 inh: inhibition in a human VLA-4 binding assay | P13612 | VLA-4 expressing cells, ligand binding flow cytometry | inhibition, % (about 7 µM as worked out from the volumes in the protocol) | 330,000 compounds, 0.2% hits | AID 2557; in the data active means inhibition above about 50%
DSG3 Ab inh: blocks pemphigus antibody binding to human desmoglein-3; DSG3-coupled beads, scFv-anti-DSG3-GFP binding, flow cytometry; stronger effect = lower value; binding (percent of control), % at 10 µM; P32926; 310,000 compounds, 0.48% hits; AID 588358;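 active means binding more than 3 SD below its plate's average and above zero; inconclusive means below that plate limit but binding exactly zero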
GASC-1 inh: blocks human GASC-1 demethylase activity; Q9H3R0; GST-JMJD2C(1-420) H3K9me3 demethylation, DELFIA europium; inhibition, % at 2.35 µM; 330,000 compounds, 0.069% hits; AID 2099;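 active means more than half of a compound's replicate wells show inhibition beyond 50%, single wells judged on their own value; inconclusive means some, but no more than half, of replicates pass 50% inhibition; inactive means no replicate passes 50% inhibition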;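 further: signal counts dimethyl H3K9 product captured on neutravidin plate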
Target sequence (Q9H3R0 1-420 limits assumed): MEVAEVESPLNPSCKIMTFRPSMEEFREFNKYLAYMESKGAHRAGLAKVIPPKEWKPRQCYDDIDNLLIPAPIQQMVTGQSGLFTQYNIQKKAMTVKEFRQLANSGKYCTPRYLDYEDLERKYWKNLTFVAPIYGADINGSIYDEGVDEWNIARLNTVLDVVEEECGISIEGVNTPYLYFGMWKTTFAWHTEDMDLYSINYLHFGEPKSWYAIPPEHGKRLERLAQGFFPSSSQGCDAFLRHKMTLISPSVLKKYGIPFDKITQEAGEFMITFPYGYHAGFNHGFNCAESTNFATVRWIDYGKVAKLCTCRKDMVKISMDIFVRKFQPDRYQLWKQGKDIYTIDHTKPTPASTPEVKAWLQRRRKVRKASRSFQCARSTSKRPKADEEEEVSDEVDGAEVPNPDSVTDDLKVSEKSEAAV
GRK2 aptamer HTS: inhibitors of human GRK2 displacing RNA aptamer; P25098; bead flow cytometry, FAM-aptamer displacement from GRK2; inhibition of aptamer binding, % at 10 µM; 330,000 compounds, 0.59% hits;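 active means inhibition of aptamer binding above 40%, roughly 3 SD of noise, on plates passing a quality check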;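 further: median bead fluorescence of bound FAM aptamer so fluorescent compounds give negative values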
PREPL inhibitor: inhibitors of human prolyl oligopeptidase-like enzyme PREPL; recombinant PREPL, fluorescence polarization activity-based probe; inhibition, % at 5.96 µM; 320,000 compounds, 0.68% hits; in the data active means inhibition above about 43%
VLA-4 mod pick: confirmation of allosteric modulators of human VLA-4 integrin; shares compounds with VLA-4 inh; U937 cells, HUTS-21 LIBS mAb binding, flow cytometry; LDV ligand present at threefold Kd; inhibition, % at 6.7 µM; 1,300 compounds, 2% hits; in the data active means inhibition above about 40%
A number is an active result; i = inactive; ? = inconclusive; nt = no result shown. Sampled rows, rich in hits. Any-hit rate of the full collection: about 1.6%.

SMILES	VLA-4 inh	DSG3 Ab inh	GASC-1 inh	GRK2 aptamer HTS	PREPL inhibitor	VLA-4 mod pick
CC(C)CC(=O)Nc1ccc2c(c1)nc(CCN1CCOCC1)n2C	i	i	i	i	i	i
COc1ccc(-n2c(C)cc(/C=C3\SC(=S)N(Cc4ccco4)C3=O)c2C)cc1	i	i	i	i	i	nt
O=C(OCC(=O)N1CCCC1)c1ccc(OC(F)(F)F)cc1	i	i	i	i	i	nt
C/C(=N\NC(=O)c1ccccc1O)c1cccs1	i	i	i	i	i	nt
CCN(C[C@H]1N[C@@](Cc2ccccc2)(C(=O)OC)[C@H]2C(=O)N(Cc3ccccc3)C(=O)[C@@H]12)C(=O)COC	i	i	nt	i	i	i
CCCCCCNC1=NCCS1	52.6	i	i	i	i	i
CC(=O)N1c2ccc(S(=O)(=O)N3CCCC3)cc2CC1C(=O)NCc1ccccc1F (stereo not drawn)	i	i	i	i	i	nt
O=C(CCSc1nnc(-c2ccncc2)o1)Nc1ccc(Cl)cc1	50.5	nt	i	i	i	i
O=C(c1ccc(S(=O)(=O)N2CCCCC2)cc1)N1CCN(c2ccccc2F)CC1	i	i	i	i	i	nt
O=C(Nc1ccccc1Cl)Nc1ccccc1Cl	i	i	i	i	i	i
O=C(c1ccc2c(=O)n(CCc3ccccc3)c(=O)[nH]c2c1)N1CCN(c2ccc(F)cc2)CC1	i	i	i	i	i	nt
c1ccc(-c2nnc(-c3ccccn3)c(-c3ccccn3)n2)nc1	i	i	i	i	i	nt
CC1CCCCN1S(=O)(=O)c1ccc(N(C(=O)c2cnccn2)C(C(=O)NC2CCCC2)c2cccs2)cc1 (stereo not drawn)	i	nt	i	i	i	i
CC(C)(C)c1ccc(NC(=O)CCNC(=O)c2ccco2)cc1	50	i	i	i	i	i
Cc1ccc2c(c1)/C(=C/c1ccccc1F)C(=O)N2	i	i	i	i	i	i
CCCCN1C(=O)C(=O)c2cc(Cl)ccc21	55	i	i	i	i	51
O=C(CNC(=O)c1ccccc1)NCc1ccc(Cl)cc1	i	i	i	i	i	nt
Cc1cc(C)c(S(=O)(=O)c2ccc(F)cc2C)c(Cl)n1	i	i	i	i	i	i
CCOc1ccc(CC(=O)Nc2c(C(N)=O)oc3ccccc23)cc1OCC	i	i	i	i	i	nt
CCOC(=O)CSc1nnc(CNC(=O)c2ccc(S(=O)(=O)N3CCOCC3)cc2)n1C	i	i	i	i	i	i
CCCCNC(=S)NNC(=O)c1cc(C2CC2)nc2ccccc12	i	i	i	i	nt	nt
Nc1ncnc2c1ncn2[C@@H]1O[C@H](CO)[C@@H](O)[C@H]1O	i	i	i	i	i	nt
CC(C)(C)c1ccc(/C=N/NC(=S)NCc2ccccc2)cc1	i	i	i	i	i	nt
O=c1c2[nH]c3ccc(Br)cc3c2ncn1Cc1ccncc1	i	nt	i	i	i	i
CSC(=NNC(=O)c1ccccc1O)SC	88.2	i	i	nt	i	i
SMILES	VLA-4 inh	DSG3 Ab inh	GASC-1 inh	GRK2 aptamer HTS	PREPL inhibitor	VLA-4 mod pick
CN(Cc1ccccc1)C(=O)COC(=O)CCC(=O)c1ccc(Cl)cc1	i	i	i	i	i	nt
Cc1cc(Cl)ccc1OCC(=O)OCC(=O)Nc1ccc(F)c([N+](=O)[O-])c1	i	nt	i	i	i	nt
CCOC(=O)c1c(NC2=NS(=O)(=O)c3ccccc32)sc2c1CCC(C)C2 (stereo not drawn)	60.0	i	i	i	i	i
Cc1cccc(C(=O)OCC(=O)N2CCCCCC2)c1C	i	i	i	i	i	i
CCOC(=O)C1CCCN(S(=O)(=O)c2cc3[nH]c(=O)c(=O)[nH]c3cc2C)C1 (stereo not drawn)	50.4	i	i	i	i	i
CN(CC(=O)Nc1cccc(C(F)(F)F)c1)C1=NS(=O)(=O)c2ccccc21	i	i	i	i	i	nt
CCN(CC)c1ccc2c(O)cc(=O)oc2c1	i	i	i	i	i	nt
COc1ccc2cc(C3(C)NC(=O)N(CC(=O)NCC(F)(F)F)C3=O)ccc2c1 (stereo not drawn)	i	i	i	i	i	nt
CN1c2ccccc2Oc2nnc(Cl)cc21	i	i	i	i	i	nt
COc1ccc(CCNC(=O)CCCOc2cccc(C)c2C)cc1OC	i	i	i	i	i	nt
O=C(O)CCN1C(=O)c2ccc(NC(=O)c3cccs3)cc2C1=O	i	i	i	i	i	nt
CCOC(=O)C1(Cc2ccccc2Cl)CCN(C(=O)CCn2ccnc2C)CC1	53	i	i	i	i	i
O=C(COC(=O)c1cc(S(=O)(=O)N2CCOCC2)ccc1F)NCc1ccco1	i	i	i	i	i	nt
CC(C)NC(=O)CCCC(=O)NC(C)C	i	i	i	i	i	i
O=C(CN1CCN(c2ccc(O)cc2)CC1)Nc1ccccc1C(=O)NCCc1ccccc1	i	i	nt	i	i	nt
c1ccc2[nH]c(NCCCN3CCOCC3)nc2c1	61.8	i	i	i	i	i
CC(=O)Nc1ccc(S(=O)(=O)Nc2nc3ccccc3nc2Cl)cc1	i	i	i	i	i	i
COc1ccc(-c2c(C(F)(F)F)oc3c(CN4CCN(C)CC4)c(O)ccc3c2=O)cc1	92	i	i	i	i	i
CCCCn1cc(C(C)(C)C)c(C#N)c1NC(C)=O	50	i	i	i	i	i
O=C(Cn1c(=O)oc2ccccc21)Nc1n[nH]c(=S)s1	i	i	i	i	i	nt
COc1cc(CCCN2C(=O)C(=O)NC[C@@H]2C(C)O)cc(OC)c1OC (stereo partly drawn)	i	i	i	i	i	i
CCOC(=O)c1c(C)[nH]c(C(=O)COC(=O)C(C)N2C(=O)C3CCCCC3C2=O)c1C (stereo not drawn)	i	i	i	i	i	nt
COc1ccc(/C=C/C(=O)NCCSCc2ccco2)cc1OC	i	nt	i	i	i	nt
O=C(NCCS(=O)(=O)N1CCCC1)c1ccccc1	i	i	?	i	i	nt
Cc1ccc(/C=N/NC(=O)CNC(=O)c2cccc([N+](=O)[O-])c2C)o1	58.4	i	i	i	i	i
Cc1ccc(-c2nnc(N)s2)cc1	i	nt	i	i	i	i
CC1(C)CC(NC(=O)COc2ccc3ccc(=O)oc3c2)CC(C)(C)N1	i	i	?	i	i	nt
Cc1sc(NC(=O)CN2C(=O)NC3(CCCC3)C2=O)nc1-c1ccc(F)cc1	i	i	i	i	i	nt
O=C1CCC(C(=O)N2CCC(CO)CC2)CN1Cc1ccc(Cl)cc1 (stereo not drawn)	i	i	i	i	i	nt
